# NRP1-CendR mod – NRP-1/CendR interaction modulation | O14786 | FAM-RPARPAR peptide binding to NRP-1, fluorescence polarization | inhibition, % at 25 µM | 360,000 compounds, 0.85% hits;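 active = inhibition or corrected inhibition above about 18%, plus a signal ratio from 0.5 to 1.5, limit read from the data, passing the limit was not always enough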
# PglD inh – inhibitors of Campylobacter jejuni PglD acetyltransferase; 360,000 compounds, 0.098% hits; purified PglD enzyme, DTNB colorimetric CoA detection; inhibition, % at 12.5 µM; in the data active = inhibition above about 16%, passing the limit was not always enough
# ALR H2O2 inh – human ALR oxidase inhibition via reduced H2O2; P55789; purified ALR, DTT oxidation, H2O2 HRP-luminol luminescence; inhibition, % (no concentration beside the values); 290,000 compounds, 3.8% hits; AID 485317;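 active = mean replicate inhibition above about 79%, with every replicate also reaching it, limit read from the data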
# Target sequence (P55789 whole entry, looked up): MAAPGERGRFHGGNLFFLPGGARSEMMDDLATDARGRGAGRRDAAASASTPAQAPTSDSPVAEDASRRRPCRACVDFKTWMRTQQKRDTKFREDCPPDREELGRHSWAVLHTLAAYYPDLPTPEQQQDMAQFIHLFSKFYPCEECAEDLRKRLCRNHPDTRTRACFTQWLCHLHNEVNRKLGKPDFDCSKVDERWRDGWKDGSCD
# ERp5 block – ERp5 (human) disulfide isomerase inhibition; ERp5 insulin aggregation, absorbance 650 nm, 90 min; 350,000 compounds, 0.05% hits; AID 651711; inhibition, % at 9.99 µM;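 active = mean replicate inhibition above about 25%, with every replicate also reaching it, limit read from the data, passing the limit was not always enough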
# PDI inh – PDI (human) enzyme inhibition. PDI insulin aggregation turbidity, A650, 90 min. inhibition, % at 10 µM. 350,000 compounds, 0.052% hits. AID 588391;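 active = mean inhibition across replicates of 30% or more, whatever share of single replicates reach that level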
# ARNT TACC3 PPI – disrupts binding between human ARNT and TACC3. Q9Y6A5. AlphaScreen His-ARNT PAS-B/GST-TACC3 binding, luminescence; TACC3 fragment carries E629A point mutation. inhibition, % at 9.99 µM. 390,000 compounds, 0.66% hits. AID 623870;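 active = mean inhibition of replicates at least 50% and at least half of replicates each reaching 50%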;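 also: 0% = complete ARNT plus TACC3 wells and 100% = ARNT alone without TACC3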
# * marks the source's active call; other numbers are inactive results; x = not tested or not shown. The full list was thinned out, with hits kept by preference.
SMILES,NRP1-CendR mod,PglD inh,ALR H2O2 inh,ERp5 block,PDI inh,ARNT TACC3 PPI
COc1ccc(NC(=O)CN(C)C(=O)CSc2ccc3c(c2)OCCO3)cc1,4,7,98*,16,-5,0
Cc1ccc(S(=O)(=O)N(C)C[C@H]2Oc3ccc(NS(=O)(=O)c4ccc(F)cc4)cc3C(=O)N([C@H](C)CO)C[C@@H]2C)cc1,x,3,x,x,x,0
C[C@@H]1CN([C@@H](C)CO)C(=O)c2cc(NC(=O)CCCCCC(=O)Nc3ccccc3N)ccc2O[C@H]1CN(C)Cc1ccccc1,x,x,x,0,x,x
Cc1cc(NC(=O)CSc2c[nH]c3ccccc23)no1,9,3,99*,-26,-3,2
COc1ccc(NC(=O)N2CCC3(CC2)CN(C(=O)C2CCC2)[C@H](CO)c2c3c3ccc(OC)cc3n2C)cc1,x,x,x,4,x,x
CCCNC(=O)N(C)C[C@@H]1Oc2cc(C#CC3CC3)ccc2S(=O)(=O)N([C@H](C)CO)C[C@H]1C,x,2,x,0,x,-4
CC/C(=C(\c1ccc(O)cc1)c1ccc(OCCN(C)C)cc1)c1ccccc1,-12,-2,97*,-2,-3,11
CCCCC(=O)NNC(=S)NC(=O)c1ccc([N+](=O)[O-])cc1,9,x,55,-7,5,19
O=C(COC(=O)c1ccc([N+](=O)[O-])o1)NC1CCCCC1,-33,-1,x,13,1,30
CCCNC(=O)N(C)C[C@H]1Oc2ncc(C#CC3(O)CCCC3)cc2C(=O)N([C@H](C)CO)C[C@@H]1C,x,4,x,-9,x,-10
CO[C@@H]1CN(C)C(=O)c2cc(NC(=O)CC(F)(F)F)ccc2OC[C@H](C)N(S(=O)(=O)c2cn(C)cn2)C[C@@H]1C,x,x,x,2,x,x
Cc1cc(NC(=O)c2ccc(S(=O)(=O)N(C)CC3CCCO3)cc2)no1 (stereo unspecified),8,x,16,2,-9,2
Cc1cccc(C(=O)N2CCN=C2SCc2ccc([N+](=O)[O-])cc2)c1,4,x,99*,4,-3,5
CNC(=S)N/N=C/c1cc(Br)cc(Br)c1O,-4,x,x,x,-10,48*
COc1cccc(CNC(=O)c2ccc(OCC(=O)N3CCOCC3)c(OC)c2)c1,2,x,-4,-4,2,-2
CCN(CC)CCn1c(SCC(=O)Nc2cccc(OC)c2)nc2c(sc3ccccc32)c1=O,7,x,x,8,0,-3
CCCC(c1nnnn1CC1CCCO1)N1CCN(c2nc3ccccc3s2)CC1 (stereo unspecified),-5,-4,3,x,14,-3
NC(=S)Nc1cc(Cl)cc(Cl)c1,-1,-5,x,-14,3,x
O=C(c1cccnc1)N1CC[C@@H]2[C@H](CO)Nc3ccc(-c4ccccc4)cc3[C@@H]21,x,1,x,-1,x,4
COc1ccc(-c2nc(CS(=O)CC(=O)NCc3cccnc3)c(C)o2)cc1 (stereo unspecified),-10,-1,99*,-2,x,-3
COC(=O)/C=C1/N/C(=N\c2nc(C)cc(C)n2)N(c2ccccc2)C1=O,3,x,11,x,-8,-11
C[C@@H]1CN([C@H](C)CO)C(=O)Cc2cc(NC(=O)Nc3ccc4c(c3)OCO4)ccc2O[C@@H]1CN(C)S(=O)(=O)c1cccs1,x,-1,x,x,x,3
O=C(Nc1cccc(C(=O)O)c1)/C(=C/c1ccc([N+](=O)[O-])cc1)NC(=O)c1ccccc1,-4,0,-9,8,0,-8
N=c1c2c3c(sc2ncn1Cc1ccco1)CCCCC3,-6,x,92*,x,14,-2
COc1cc(Nc2c3c(nc4ccccc24)CCCC3)cc(OC)c1OC,2,x,98*,4,0,4
SMILES,NRP1-CendR mod,PglD inh,ALR H2O2 inh,ERp5 block,PDI inh,ARNT TACC3 PPI
CCOC(=O)c1[nH]c2ccccc2c1NC(=S)Nc1ccccc1,-12,0,98*,-3,-1,1
COc1ccccc1OCCC(=O)N1CCN(c2ccccc2OC)CC1,1,-3,82*,4,1,0
O=C(Nc1ccccc1-c1nnn(CC(=O)N2CCc3ccccc3C2)n1)C1CCC1,28*,10,-1,x,1,-2
O=C1CSCN1c1ccc(Cl)c(Cl)c1,2,5,98*,-3,-12,4
Oc1c(Br)cc(Br)cc1CNc1cnc2ccccc2c1,-16,-8,-29,4,0,-3
COc1ccc(N=c2scc(-c3ccc(OC)cc3)n2CCO)cc1,1,1,86*,x,-13,25
CSc1nnc(NC(=O)c2nc(S(=O)(=O)Cc3ccccc3)ncc2Cl)s1,0,-2,97*,2,9,-2
CO[C@@H]1CN(C)C(=O)c2cc(NC(=O)c3cccc(F)c3)ccc2OC[C@H](C)N(C)C[C@H]1C,x,-2,x,0,x,1
O=C(Nc1ccccc1)OCCN1CCN(Cc2ccccc2)CCC1=O,5,0,-11,-5,-4,-5
C[C@H](CO)N1C[C@H](C)[C@H](CN(C)Cc2ccc3c(c2)OCO3)OCCCC[C@H](C)Oc2ccc(NC(=O)Cc3ccccc3)cc2C1=O,x,1,x,x,x,12
CCCCn1c(=O)[nH]c(=O)c2c1nc(-c1ccc(C)c([N+](=O)[O-])c1)n2CC,5,0,96*,-4,-7,-12
COc1ccc(Cl)cc1Cn1c(C)c(C(=O)NCc2cccc(C(F)(F)F)c2)sc1=O,27*,-5,x,5,-5,x
COc1ccccc1N1CCN(C(=O)CSc2ccccc2)CC1,-4,-23,99*,x,-3,2
Oc1c(CN2CCc3ccccc3C2)cc(Cl)c2cccnc12,-22,-1,-55,x,-5,58*
CN1/C(=C\C(=S)NC(=O)c2ccccc2Cl)C(C)(C)c2ccccc21,-134,-7,6,-4,3,1
C[C@@H]1CN([C@H](C)CO)C(=O)Cc2cc(NS(C)(=O)=O)ccc2O[C@H]1CN(C)C(=O)Nc1cccc2ccccc12,x,6,x,-6,x,-15
COc1ccc(-c2csc(NNC3=NCCCCC3)n2)cc1,x,x,8,2,x,x
COc1ccnc(CSC(N)=Nc2ccccc2OC)c1,6,5,27,x,2,62*
CC(C)(C)c1ccc(C(=O)Nc2nnc(SCC(=O)NCC3CCCO3)s2)cc1 (stereo unspecified),6,1,4,-2,0,1
C=CCN1C(c2ccccc2)=CS/C1=C(/C#N)c1nnc(N2CCOCC2)n1-c1ccccc1,-12,x,99*,-2,4,x
O=C(NC(=S)NNC(=O)c1ccco1)c1ccc(Br)cc1,18,-1,99*,-8,-2,7
Cc1ccccc1/C=N/N1C(=O)CSC1=S,-8,-7,31,1,-4,39*

# Assay outcomes (PubChem BioAssay)
